Experimental data taken from PubChem BioAssay (NCI).
About 79,000 compounds went through this panel and 15% of them were active in at least one assay; those are over-represented in the sample as a whole. No stated cut-off is given here; in the data, active means growth inhibition above about 70%; inactive means the rest.

Experiments:
[1] = NCI Yeast Anticancer Drug Screen. Data for the rad50 strain (AID 155);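 further: 0% = growth of vehicle-only cultures of the same strain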; conditions: S. cerevisiae rad50 strain growth inhibition; at 50.0 µM; active compounds read high
Method in brief: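 Relative growth inhibition (compound vs vehicle) was measured in yeast with a defined repair-gene alteration.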

[2] = NCI Yeast Anticancer Drug Screen. Data for the mec2-1 strain (AID 157); conditions: S. cerevisiae mec2-1 strain, at 50.0 µM, active compounds read high
Method in brief: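 Vehicle-treated cultures served as reference for growth inhibition of compound-exposed mec2-1 yeast.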

[3] = NCI Yeast Anticancer Drug Screen. Data for the sgs1 mgt1 strain (AID 161);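 further: 0% = growth of cultures given vehicle only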; conditions: S. cerevisiae sgs1 mgt1 strain, at 50.0 µM, active compounds read high
Method in brief: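 Mutant yeast exposed to compound; growth scored against vehicle-only wells.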

[4] = NCI Yeast Anticancer Drug Screen. Data for the cln2 rad14 strain (AID 165);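 further: 0% = growth equal to vehicle treated cultures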; conditions: S. cerevisiae cln2 rad14 strain, at 50.0 µM, active compounds read high
Method in brief: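 Each compound was tested on cln2 rad14 yeast. Inhibition of growth was calculated against vehicle-exposed controls.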

[5] = NCI Yeast Anticancer Drug Screen. Data for the bub3 strain (AID 167); conditions: S. cerevisiae bub3 mutant strain, at 50.0 µM, active compounds read high
Method in brief: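 Screening used yeast with an engineered genetic alteration affecting cell cycle control. Compound-exposed cultures were compared with vehicle cultures, and reduced growth was taken as inhibition.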

[6] = NCI Yeast Anticancer Drug Screen. Data for the mlh1 rad18 strain (AID 175); conditions: S. cerevisiae mlh1 rad18 strain growth inhibition; at 50.0 µM; active compounds read high
Method in brief: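 Vehicle-treated cultures served as the reference for growth inhibition in a yeast strain carrying DNA damage repair alterations exposed to each compound.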

Measured: growth inhibition

CCOc1ccc(/C=C2\C=Nc3ccccc32)cc1
inactive: [1] -3.75% | [2] -10.8% | [3] 3.2% | [4] 6.7% | [5] 16.1% | [6] -5.4%

CC1(C)CC(C)(OC(=O)c2ccccc2)N=N1 (stereo not given)
inactive: [1] 14.6% | [2] -11.1% | [3] 20.1% | [4] -16.4% | [5] 4.35% | [6] 11.1%

CC(=O)Nc1cc(CN2CCCCC2)c(O)c2ncccc12
inactive: [1] -8.65% | [2] -21.4% | [3] -38.3% | [4] -36% | [5] -35.1% | [6] -8.05%

CC1C(O)=C(O)c2ccccc2N1O (stereo not given)
inactive: [1] -9.15% | [2] -11.1% | [3] -8.6% | [4] 12.5% | [5] -6.25% | [6] -10.7%

CN1c2ccc(C3N(C(=O)C(F)(F)F)C=CN3C(=O)C(F)(F)F)cc2Sc2cc(C3N(C(=O)C(F)(F)F)C=CN3C(=O)C(F)(F)F)ccc21
inactive: [1] -3.65% | [2] 1.15% | [3] -2% | [4] -6.9% | [5] 1.05% | [6] 19.9%

CN(C)C(=O)C1Cc2ccccc2CC1C(=O)N(C)C (stereo not given)
inactive: [1] -0.4% | [2] -0.55% | [3] 0.85% | [4] -21.5% | [5] -3.6% | [6] -9.75%

O=COCCCCCc1ccccc1
inactive: [1] -10.6% | [2] -5.05% | [3] -2.55% | [4] 8.6% | [5] -6.45% | [6] -11%

CCC1CN2CCc3cc(OC)c(OC)cc3C2CC1CC1c2cc(OC)c(OC)cc2CCN1C(=O)C1CCCN1 (stereo not given)
inactive: [1] -1.45% | [2] -1.45% | [3] 12.1% | [4] 6.85% | [5] 7.65% | [6] -3.4%

Fc1ccc(C2SCc3nc4ccccc4n32)cc1F (stereo not given)
inactive: [1] -49.9% | [2] -1.3% | [3] 24.3% | [4] 1.25% | [5] -13.8% | [6] 18.6%

CC(C)NC(=O)N(C(=O)C(F)(F)F)C(C)C
inactive: [1] -0.95% | [2] 7.45% | [3] -4.6% | [4] -41% | [5] 2.1% | [6] 7.5%

CCOC(=O)CCC(NC1=C(Cl)C(=O)c2ccccc2C1=O)C(=O)O (stereo not given)
inactive: [1] 12.2% | [2] 2.15% | [3] 20.4% | [4] -63.1% | [5] 0.15% | [6] 24.9%

Cc1cc(N(CCCOS(C)(=O)=O)CCCOS(C)(=O)=O)ccc1C=Nc1cc(Cl)c(O)c(Cl)c1
inactive: [1] 31.7% | [2] 21.4% | [3] 62.8% | [4] 8.65% | [5] 34.7% | [6] 54.5%

COc1ccc(CC(C)=C(C#N)C#N)cc1OC
inactive: [1] -10.8% | [2] -2.45% | [3] -8.25% | [4] 11.8% | [5] -0.05% | [6] -17.3%

CC(=O)/C(=C/n1c(=S)[nH]c2ccccc21)C(=O)Nc1ccc([N+](=O)[O-])cc1
inactive: [1] -17.5% | [2] -2.75% | [3] -13.9% | [4] -8.9% | [5] -14.1% | [6] -13.2%

CCN(CC)C1Oc2cc3c(cc2C(c2cccc(OC)c2O)C1C)OCO3 (stereo not given)
inactive: [1] 21.1% | [2] -0.15% | [3] 22.8% | [4] 21.7% | [5] 15.2% | [6] -1.4%

O=P(O)(O)c1ccc(I)cc1
inactive: [1] 10.5% | [2] -30.6% | [3] -12.4% | [4] 0.75% | [5] -20.3% | [6] -5.9%

c1ccc(C2OCCO2)c(OCCOc2cc(OCCOc3ccccc3C3OCCO3)c(OCCOc3ccccc3C3OCCO3)cc2OCCOc2ccccc2C2OCCO2)c1
inactive: [1] -7.6% | [2] -18.9% | [3] -9.9% | [4] 0.3% | [5] -4.3% | [6] 12.3%

C[n+]1nc([O-])oc1-c1ccccc1
inactive: [1] 4.5% | [2] 3.05% | [3] 11.4% | [4] -3.65% | [5] -4.6% | [6] 6.3%

COC(=O)C1(C)CCCC2(C)C1CCC13OC(=O)C(C(C)C)(CC21)C3O (stereo not given)
inactive: [1] -3.6% | [2] -28.3% | [3] -10.8% | [4] -33.7% | [5] -1.45% | [6] -28.8%

COC(C)CCOC(=O)c1ccccc1C (stereo not given)
inactive: [1] 10% | [2] -6.1% | [3] 0.8% | [4] -21.8% | [5] 24.9% | [6] 3.2%
